# Over roughly 16,000 sequences, “rpm ratio (pull-down/input)” has its median near 0.94; the highest 2% begin near 1.7. The entries come from a sample that favours the highest values as a whole.
# Target: T1, MBP-FoxP1dN (Mus musculus, UniProt P58462 326-579)
# T1 sequence: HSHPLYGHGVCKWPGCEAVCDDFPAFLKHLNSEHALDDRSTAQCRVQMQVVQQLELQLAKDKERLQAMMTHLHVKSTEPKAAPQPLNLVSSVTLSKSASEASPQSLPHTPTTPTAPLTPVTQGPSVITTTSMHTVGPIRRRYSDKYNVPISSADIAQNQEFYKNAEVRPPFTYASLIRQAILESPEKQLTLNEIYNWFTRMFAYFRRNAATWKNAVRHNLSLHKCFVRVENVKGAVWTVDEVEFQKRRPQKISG
# Experiment: PD-seq (MBP pull-down with sequencing); 20 mM Tris-HCl pH 7.5, 100 mM NaCl, 1.5 mM MgCl2, 0.4 uM protein, 0.1 uM dsDNA library, 30 min, room temperature, amylose pull-down; high values mean tight binding
# Conditions: protein: recombinant; tags: His6-MBP; chain copies: 2; dsDNA, one strand shown
# Method in brief: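 Amylose resin was used to capture complexes formed during 30 min at room temperature in Tris pH 7.5 buffer with NaCl and MgCl2 between 0.4 µM His6-MBP-tagged mouse FoxP3 or FoxP1 fragment lacking the N-terminus, expressed in E. coli, and 0.1 µM Klenow-filled double-stranded degenerate DNA library. After three washes, the DNA was released with proteinase K, barcoded by PCR and sequenced on Illumina. Binding is pooled-replicate reads-per-million enrichment, pull-down over input.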
row,Sequence,binding signal
1,GATGATTGTTCTCCCAGCTGATGAATTGCAGATGTCGAGTAAACAAATTTTCCTAATCTTTCTGTTCAAGCGCCATCTAC,1.27 RPM ratio (pull-down/input)
2,GATGATTGTTCTCCCAGCTGATGAATTCATCCACTCGAGTAAACAAATTTTCCTAATCTTTCTGTTCAAGCGCCATCTAC,0.832 RPM ratio (pull-down/input)
3,GATGATTGTTCTCCCAGCTGATGAATTAAGCTTATCGAGTAAACAAATTTTCCTAATCTTTCTGTTCAAGCGCCATCTAC,1.03 RPM ratio (pull-down/input)
4,GATGATTGTTCTCCCAGCTGATGAATTGTTTGGGTCGAGTAAACAAATTTTCCTAATCTTTCTGTTCAAGCGCCATCTAC,1.79 RPM ratio (pull-down/input)
5,GATGATTGTTCTCCCAGCTGATGAATTCTTCCAATCGAGTAAACAAATTTTCCTAATCTTTCTGTTCAAGCGCCATCTAC,0.955 RPM ratio (pull-down/input)
6,GATGATTGTTCTCCCAGCTGATGAATTTTATGAATCGAGTAAACAAATTTTCCTAATCTTTCTGTTCAAGCGCCATCTAC,0.942 RPM ratio (pull-down/input)
7,GATGATTGTTCTCCCAGCTGATGAATTACCAATATCGAGTAAACAAATTTTCCTAATCTTTCTGTTCAAGCGCCATCTAC,1.79 RPM ratio (pull-down/input)
8,GATGATTGTTCTCCCAGCTGATGAATTAAGGTGCTCGAGTAAACAAATTTTCCTAATCTTTCTGTTCAAGCGCCATCTAC,0.849 RPM ratio (pull-down/input)
9,GATGATTGTTCTCCCAGCTGATGAATTCTTGTTGTCGAGTAAACAAATTTTCCTAATCTTTCTGTTCAAGCGCCATCTAC,2.6 RPM ratio (pull-down/input)
10,GATGATTGTTCTCCCAGCTGATGAATTATCTGATTCGAGTAAACAAATTTTCCTAATCTTTCTGTTCAAGCGCCATCTAC,0.984 RPM ratio (pull-down/input)
11,GATGATTGTTCTCCCAGCTGATGAATTGCTTCGCTCGAGTAAACAAATTTTCCTAATCTTTCTGTTCAAGCGCCATCTAC,0.992 RPM ratio (pull-down/input)
12,GATGATTGTTCTCCCAGCTGATGAATTTGTAAAATCGAGTAAACAAATTTTCCTAATCTTTCTGTTCAAGCGCCATCTAC,1.24 RPM ratio (pull-down/input)
13,GATGATTGTTCTCCCAGCTGATGAATTATTTCCTTCGAGTAAACAAATTTTCCTAATCTTTCTGTTCAAGCGCCATCTAC,1.04 RPM ratio (pull-down/input)
14,GATGATTGTTCTCCCAGCTGATGAATTTCTTTGTTCGAGTAAACAAATTTTCCTAATCTTTCTGTTCAAGCGCCATCTAC,0.994 RPM ratio (pull-down/input)
15,GATGATTGTTCTCCCAGCTGATGAATTTGATGACTCGAGTAAACAAATTTTCCTAATCTTTCTGTTCAAGCGCCATCTAC,0.974 RPM ratio (pull-down/input)
16,GATGATTGTTCTCCCAGCTGATGAATTGTTGACGTCGAGTAAACAAATTTTCCTAATCTTTCTGTTCAAGCGCCATCTAC,2.22 RPM ratio (pull-down/input)

row,Sequence,binding signal
1,GATGATTGTTCTCCCAGCTGATGAATTTGTGTATTCGAGTAAACAAATTTTCCTAATCTTTCTGTTCAAGCGCCATCTAC,1.98 RPM ratio (pull-down/input)
2,GATGATTGTTCTCCCAGCTGATGAATTACCGTGGTCGAGTAAACAAATTTTCCTAATCTTTCTGTTCAAGCGCCATCTAC,0.89 RPM ratio (pull-down/input)
3,GATGATTGTTCTCCCAGCTGATGAATTTACGATCTCGAGTAAACAAATTTTCCTAATCTTTCTGTTCAAGCGCCATCTAC,1.15 RPM ratio (pull-down/input)
4,GATGATTGTTCTCCCAGCTGATGAATTGGACAAATCGAGTAAACAAATTTTCCTAATCTTTCTGTTCAAGCGCCATCTAC,1.05 RPM ratio (pull-down/input)
5,GATGATTGTTCTCCCAGCTGATGAATTTTTTTTATCGAGTAAACAAATTTTCCTAATCTTTCTGTTCAAGCGCCATCTAC,0.958 RPM ratio (pull-down/input)
6,GATGATTGTTCTCCCAGCTGATGAATTACACTCGTCGAGTAAACAAATTTTCCTAATCTTTCTGTTCAAGCGCCATCTAC,1.15 RPM ratio (pull-down/input)
7,GATGATTGTTCTCCCAGCTGATGAATTTAGTCTCTCGAGTAAACAAATTTTCCTAATCTTTCTGTTCAAGCGCCATCTAC,0.934 RPM ratio (pull-down/input)
8,GATGATTGTTCTCCCAGCTGATGAATTGCAGCTATCGAGTAAACAAATTTTCCTAATCTTTCTGTTCAAGCGCCATCTAC,1.15 RPM ratio (pull-down/input)
9,GATGATTGTTCTCCCAGCTGATGAATTCTAAAAATCGAGTAAACAAATTTTCCTAATCTTTCTGTTCAAGCGCCATCTAC,0.995 RPM ratio (pull-down/input)
10,GATGATTGTTCTCCCAGCTGATGAATTTATATCATCGAGTAAACAAATTTTCCTAATCTTTCTGTTCAAGCGCCATCTAC,1.27 RPM ratio (pull-down/input)
11,GATGATTGTTCTCCCAGCTGATGAATTTGTGTACTCGAGTAAACAAATTTTCCTAATCTTTCTGTTCAAGCGCCATCTAC,2.09 RPM ratio (pull-down/input)
12,GATGATTGTTCTCCCAGCTGATGAATTCGGTTTCTCGAGTAAACAAATTTTCCTAATCTTTCTGTTCAAGCGCCATCTAC,0.847 RPM ratio (pull-down/input)
13,GATGATTGTTCTCCCAGCTGATGAATTGGTTGTGTCGAGTAAACAAATTTTCCTAATCTTTCTGTTCAAGCGCCATCTAC,1.2 RPM ratio (pull-down/input)
14,GATGATTGTTCTCCCAGCTGATGAATTATGTGTGTCGAGTAAACAAATTTTCCTAATCTTTCTGTTCAAGCGCCATCTAC,1.4 RPM ratio (pull-down/input)
15,GATGATTGTTCTCCCAGCTGATGAATTGTCATTATCGAGTAAACAAATTTTCCTAATCTTTCTGTTCAAGCGCCATCTAC,1.31 RPM ratio (pull-down/input)
16,GATGATTGTTCTCCCAGCTGATGAATTCAGCACTTCGAGTAAACAAATTTTCCTAATCTTTCTGTTCAAGCGCCATCTAC,0.847 RPM ratio (pull-down/input)
